# In PMC13423814:
# What was measured:
# Peroxiredoxin-1 = Peroxiredoxin-1 (UniProt Q06830)
# [1] = target: DNA replication licensing factor MCM2 (UniProt P49736)
# Histone H4 = Histone H4 (UniProt P62805)
# [2] = target: Serine/arginine-rich splicing factor 1 (UniProt Q07955)
# Serine/arginine-rich splicing factor 1, sequence (Q07955 whole entry): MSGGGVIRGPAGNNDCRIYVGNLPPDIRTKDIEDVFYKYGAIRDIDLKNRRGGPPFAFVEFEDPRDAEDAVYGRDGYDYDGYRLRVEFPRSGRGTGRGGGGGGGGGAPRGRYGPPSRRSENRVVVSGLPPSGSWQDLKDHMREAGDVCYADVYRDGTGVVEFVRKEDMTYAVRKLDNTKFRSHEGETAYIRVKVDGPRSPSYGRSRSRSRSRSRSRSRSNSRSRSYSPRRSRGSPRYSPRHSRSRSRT
# DNA replication licensing factor MCM2, sequence (P49736 whole entry): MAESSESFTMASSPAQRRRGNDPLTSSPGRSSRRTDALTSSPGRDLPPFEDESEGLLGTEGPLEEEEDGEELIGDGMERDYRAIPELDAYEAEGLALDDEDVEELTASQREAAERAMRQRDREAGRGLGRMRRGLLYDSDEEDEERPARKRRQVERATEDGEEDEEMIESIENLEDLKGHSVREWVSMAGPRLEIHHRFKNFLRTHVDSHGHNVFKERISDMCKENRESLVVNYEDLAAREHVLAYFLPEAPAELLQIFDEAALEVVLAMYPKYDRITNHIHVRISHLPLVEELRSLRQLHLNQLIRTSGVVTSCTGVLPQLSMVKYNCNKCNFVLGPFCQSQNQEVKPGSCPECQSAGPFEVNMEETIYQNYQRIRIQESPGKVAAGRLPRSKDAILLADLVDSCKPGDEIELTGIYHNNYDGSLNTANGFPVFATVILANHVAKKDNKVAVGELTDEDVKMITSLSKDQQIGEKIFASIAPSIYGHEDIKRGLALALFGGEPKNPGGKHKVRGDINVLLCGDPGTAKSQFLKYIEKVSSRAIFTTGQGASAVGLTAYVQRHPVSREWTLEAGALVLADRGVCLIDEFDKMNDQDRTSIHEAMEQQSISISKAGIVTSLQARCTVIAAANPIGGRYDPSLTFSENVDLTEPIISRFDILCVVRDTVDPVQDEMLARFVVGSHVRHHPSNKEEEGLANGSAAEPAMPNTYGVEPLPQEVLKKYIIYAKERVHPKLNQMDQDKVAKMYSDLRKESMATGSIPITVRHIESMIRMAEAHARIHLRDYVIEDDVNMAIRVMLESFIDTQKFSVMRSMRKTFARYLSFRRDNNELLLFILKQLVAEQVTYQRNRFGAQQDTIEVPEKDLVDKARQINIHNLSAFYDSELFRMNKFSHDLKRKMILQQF
# Peroxiredoxin-1, sequence (Q06830 whole entry): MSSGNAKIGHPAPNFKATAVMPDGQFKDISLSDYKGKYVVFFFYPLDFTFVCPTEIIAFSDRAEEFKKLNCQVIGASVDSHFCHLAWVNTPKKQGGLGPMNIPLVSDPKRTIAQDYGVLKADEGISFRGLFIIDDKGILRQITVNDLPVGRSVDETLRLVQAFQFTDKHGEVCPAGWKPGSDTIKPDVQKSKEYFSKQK
substance,measurement,setting,value
"Putative keratin-87 protein, A6NCN2",listed as a hit,Peroxiredoxin-1,yes
"DNA replication licensing factor MCM3, P25205",listed as a hit,[1],yes
"Prelamin-A/C, P02545",listed as a hit,Histone H4,yes
"RNA-binding motif protein, X chromosome, P38159",listed as a hit,[2],yes
